Holding throughout (experiment): NCI-60 one-dose screen, 48 h (100 = growth as untreated, 0 = no growth, -100 = all killed)
What all share (settings): 10 µM unless noted

In test [1] the test system is RPMI-8226 leukemia.
Test [2] has as its system OVCAR-8 ovarian.
Test [3] concerns OVCAR-5 ovarian.
The test system of test [4] is OVCAR-4 ovarian.
The test system of test [5] is SK-OV-3 ovarian.
Test [6] concerns IGROV1 ovarian.
The subject of test [7] is OVCAR-3 ovarian.
Test [8] has as its system HS 578T breast.
Test [9] deals with NCI/ADR-RES ovarian.
Test [10] concerns T-47D breast.
The subject of test [11] is BT-549 breast.
Test [12] deals with MDA-MB-435 melanoma.
Test [13] concerns SW-620 colon.
For test [14], the system named is MCF7 breast.
The subject of test [15] is HCT-116 colon.
For test [16], the system named is HCC-2998 colon.
Test [17] has as its system KM12 colon.

Compounds without any hit were thinned out: in the full panel of roughly 83,000, 20% have a hit.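 Percent growth is the endpoint: 0 to 100 indicates growth inhibition (40 means 60% inhibition), 0 means no net growth, and negative values indicate cell death.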 A number with no mark means an inactive call. Calls of active or inactive are those of the source. The calls were made as follows: active = growth percent below 10; inactive = the rest.

Experimental findings from PubChem BioAssay (NCI) are described below.

For `Cc1ccc(C2CC(c3ccc(Nc4ccnc5cc(Cl)ccc45)cc3)=NN2C=O)cc1` (stereo not drawn), the growth in [1] is 19.8%; in test [2], 59.8%; in test [3], 94.8%; in test [4], 38.7%; in [5], 84.8%; in test [6], 48.2%. Also, the growth in test [7] is 30.6%; in test [8] it was 61.8%; in [9] it was 42.3%; in [10], 38.3%; in test [11], 56.8%; in test [12] it was 16.3%. The growth in test [13] was 68%; in test [14], 35.2%; in [15], 57.6%; in test [16], 53.2%; in [17], 50.2%.

For `N#Cc1c(-c2ccccc2)nc(SCC(=O)Nc2nc(-c3ccc(Cl)cc3)cs2)[nH]c1=O`, the growth is 92.5% in test [1]; 99.1% in test [2]; 90.7% in test [3]; 110% in [4]; 85.2% in test [5]; 96.5% in test [6]. For the same compound, the growth in test [7] was 108%; in [8], 88.6%; in [9], 103%; in test [10], 81.8%; in [11], 93.6%; in test [12] it was 99.6%. Further, the growth in [13] was 113%; in [14], 91.7%; in test [15] it was 81.8%; in test [16] it was 81.5%; in [17], 103%.

Take `NC(=O)Nc1ccc2ncnc(Nc3ccc(Cl)cc3)c2c1`: the growth was 101% in test [1]; 89.5% in test [2]; 83.6% in test [3]; 91.9% in [4]; 30.2% in [5]; 61% in test [6]. Further, the growth was 74.2% in test [7]; 87.8% in test [8]; 88.7% in test [9]; 61.6% in test [10]; 92.4% in test [11]; 97.8% in [12]. Moreover, the growth in test [13] was 99.1%; in test [14], 86.5%; in test [15] it was 96.4%; in [16], 97.9%; in [17], 98.5%.

With `CCOC(=O)Nc1ccc(C(=O)/C=C/c2ccccc2)cc1`, the growth was 18.9% in test [1]; 92.3% in test [2]; 102% in test [3]; 103% in test [4]; 110% in [5]; -22.8% (active) in test [6]. For the same compound, the growth in [7] was 86.8%; in test [8], 93.6%; in [9], 89%; in test [10] it was 84.3%; in [11] it was 95.1%; in test [12], 44.6%. Moreover, the growth is 73.9% in test [13]; 0.358% (active) in test [14]; 6.33% (active) in [15]; 34.4% in test [16]; 8.51% (active) in test [17].

For `CCN1C(=O)N(CC)C2Nn3c(s/c(=C\c4ccc([N+](=O)[O-])cc4)c3=O)=NC21` (stereo not drawn), the growth in test [1] was 51.8%; in test [2] it was 66.7%; in test [3], 82.5%; in test [4], 14.2%; in test [5], 105%; in test [6], 17.3%. For the same compound, the growth in test [7] is 11.6%; in test [8] it was 83.4%; in [9], 23.4%; in [10], 40.2%; in test [11], 95.2%; in test [12], 61.9%. For the same compound, the growth in test [13] was 60.2%; in [14] it was 11%; in test [15] it was 18.2%; in [16], 101%; in test [17], 97.8%.

Consider `CNCCCC12CCC(c3ccccc31)c1ccccc12`, for which the growth in test [1] is 91%; in test [2], 99.7%; in test [3] it was 90.2%; in test [4], 86.8%; in test [5], 85.2%; in test [6], 82.7%. Further, the growth is 107% in [7]; 87.3% in test [8]; 89.5% in test [9]; 89% in test [10]; 78.3% in test [11]; 78.9% in [12]. Further, the growth in test [13] was 98.2%; in [14] it was 87.3%; in test [15] it was 69.1%; in test [16], 50.5%; in test [17] it was 94.1%.

With `N#Cc1ccc(NC(=O)c2sc3nc4c(cc3c2N)C(=O)CCC4)cc1`, the growth was 95.7% in [1]; 105% in test [2]; 89.2% in test [3]; 106% in test [4]; 106% in [5]; 113% in test [6]. In addition, the growth is 114% in test [7]; 111% in test [8]; 106% in test [9]; 95.9% in [10]; 108% in test [11]; 97.4% in [12]. Also, the growth in test [13] is 98.1%; in [14], 97.4%; in [15] it was 108%; in [16] it was 99.2%; in [17], 101%.

As for `CCCCC1CCCC12NC(=O)NC2=O` (stereo not drawn), the growth in test [1] was 101%; in [2], 113%; in [3], 88.2%; in test [4], 106%; in [5] it was 110%; in [6] it was 88.8%. Further, the growth in test [7] is 92.8%; in [8], 112%; in [9], 92.9%; in test [10], 91.7%; in test [11], 95.1%; in test [12], 109%. The growth in test [13] is 102%; in test [14] it was 105%; in test [15], 99.4%; in test [16], 96.9%; in [17], 106%.

For `COc1c(B(O)O)cc(F)cc1-c1nc2ccc3[nH]ncc3c2c2c1CCCC2`, the growth is -9.77% (active) in [1]; 16.1% in test [2]; 15.4% in test [3]; 25.8% in test [4]; 19.3% in test [5]; 10.6% in [6]. Moreover, the growth was 11.9% in [7]; -2.19% (active) in test [8]; 16.1% in test [9]; 14% in [10]; -35.5% (active) in test [11]; 16.4% in test [12]. Also, the growth in test [13] is 5.71% (active); in [14], 4.26% (active); in [15] it was 3.48% (active); in test [16], 5.31% (active); in test [17] it was -3.54% (active).
